Experimental findings from article PMC7862700, “An all-to-all approach to the identification of sequence-specific readers for epigenetic DNA modifications on cytosine” are described below.

Common to all, as to assay: DAPPL (digital affinity profiling via proximity ligation, sequencing); 10 mM Tris-HCl pH 7.5, 50 mM NaCl, 1 mM DTT, 4% glycerol, room temperature, 30 min; GST-TFs on glutathione beads, 16-mer random dsDNA library, 0.1% formaldehyde crosslink after washing; high values mean tight binding
One experiment deals with T1, FEV (Homo sapiens, UniProt Q99581 1-238).
T1 sequence: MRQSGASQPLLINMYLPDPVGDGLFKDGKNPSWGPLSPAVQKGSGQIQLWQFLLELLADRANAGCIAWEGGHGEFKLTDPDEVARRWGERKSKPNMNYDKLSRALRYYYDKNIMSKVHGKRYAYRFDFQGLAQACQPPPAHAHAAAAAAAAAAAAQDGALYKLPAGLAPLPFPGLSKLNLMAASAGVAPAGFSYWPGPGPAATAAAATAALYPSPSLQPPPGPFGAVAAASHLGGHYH
The note with it: protein: recombinant; tags: N-terminal GST; dsDNA, one strand shown. In a few lines: (§1)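 Yeast served to express human transcription factors as GST fusions, which were then captured on glutathione beads and labelled with DNA barcodes. Pooled with a tag-only sample, they were incubated with 200 nmole of a 16-mer random double-stranded DNA library for 30 min at room temperature in Tris/NaCl/DTT/glycerol buffer, washed, crosslinked with 0.1% formaldehyde, ligated by proximity, amplified by PCR and sequenced. Dividing each hexamer's read frequency for a factor by its frequency for the tag-only sample gives the binding signal.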

In another experiment the target is ETV5 (Homo sapiens, UniProt P41161 1-510). Conditions: protein: recombinant; tags: N-terminal GST; dsDNA, one strand shown. In a few lines:
as §1

Another experiment deals with HSF1 (Homo sapiens, UniProt Q00613 1-529). The note with it: protein: recombinant; tags: N-terminal GST; chain copies: 3; dsDNA, one strand shown. An outline of the steps: as §1
Chain of HSF1 (Q00613 whole entry): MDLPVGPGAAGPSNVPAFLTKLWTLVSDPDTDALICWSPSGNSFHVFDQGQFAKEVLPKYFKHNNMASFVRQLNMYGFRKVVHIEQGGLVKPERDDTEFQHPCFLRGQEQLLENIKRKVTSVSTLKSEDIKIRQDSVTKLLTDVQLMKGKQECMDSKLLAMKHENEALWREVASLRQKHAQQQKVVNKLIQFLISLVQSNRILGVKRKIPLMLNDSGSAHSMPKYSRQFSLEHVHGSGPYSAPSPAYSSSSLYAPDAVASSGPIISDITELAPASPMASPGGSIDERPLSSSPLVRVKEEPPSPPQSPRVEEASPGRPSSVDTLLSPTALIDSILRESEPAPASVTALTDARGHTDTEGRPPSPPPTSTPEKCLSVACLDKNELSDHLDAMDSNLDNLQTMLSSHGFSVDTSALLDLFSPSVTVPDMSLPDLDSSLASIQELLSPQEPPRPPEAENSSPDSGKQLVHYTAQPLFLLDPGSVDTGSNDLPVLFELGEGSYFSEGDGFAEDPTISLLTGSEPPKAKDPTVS
A further experiment addresses T2, SPIC (Homo sapiens, UniProt Q8N5J4 1-248).
T2 sequence: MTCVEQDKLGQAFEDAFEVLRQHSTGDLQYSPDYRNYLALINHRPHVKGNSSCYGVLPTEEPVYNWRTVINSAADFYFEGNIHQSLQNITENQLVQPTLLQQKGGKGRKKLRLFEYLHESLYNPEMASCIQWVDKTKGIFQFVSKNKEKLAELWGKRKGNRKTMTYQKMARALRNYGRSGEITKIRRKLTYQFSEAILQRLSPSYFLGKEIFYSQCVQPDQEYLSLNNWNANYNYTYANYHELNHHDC
Conditions: protein: recombinant; tags: N-terminal GST; dsDNA, one strand shown. An outline of the steps: as §1

The target of the next experiment is ELF4 (Homo sapiens, UniProt Q99607 1-663). Conditions: protein: recombinant; tags: N-terminal GST; dsDNA, one strand shown. An outline of the steps:
as §1

In a further experiment the target is T3, ELK4 (Homo sapiens, UniProt P28324-2 1-405).
T3 sequence: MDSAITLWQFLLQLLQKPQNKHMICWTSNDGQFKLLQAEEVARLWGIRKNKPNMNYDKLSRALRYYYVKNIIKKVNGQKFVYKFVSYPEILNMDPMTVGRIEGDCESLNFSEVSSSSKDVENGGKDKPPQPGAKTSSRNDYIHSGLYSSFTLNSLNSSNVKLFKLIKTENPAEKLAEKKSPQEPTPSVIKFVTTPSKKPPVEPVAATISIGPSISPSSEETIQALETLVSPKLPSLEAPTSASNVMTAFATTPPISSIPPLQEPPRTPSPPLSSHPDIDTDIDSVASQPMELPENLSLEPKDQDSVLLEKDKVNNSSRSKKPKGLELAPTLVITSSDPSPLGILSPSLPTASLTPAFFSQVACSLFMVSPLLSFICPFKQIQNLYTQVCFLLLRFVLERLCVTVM
Conditions: protein: recombinant; tags: N-terminal GST; dsDNA, one strand shown. An outline of the steps:
as §1

For the next experiment, the target named is T4, ETV2 (Homo sapiens, UniProt O00321 1-342).
T4 sequence: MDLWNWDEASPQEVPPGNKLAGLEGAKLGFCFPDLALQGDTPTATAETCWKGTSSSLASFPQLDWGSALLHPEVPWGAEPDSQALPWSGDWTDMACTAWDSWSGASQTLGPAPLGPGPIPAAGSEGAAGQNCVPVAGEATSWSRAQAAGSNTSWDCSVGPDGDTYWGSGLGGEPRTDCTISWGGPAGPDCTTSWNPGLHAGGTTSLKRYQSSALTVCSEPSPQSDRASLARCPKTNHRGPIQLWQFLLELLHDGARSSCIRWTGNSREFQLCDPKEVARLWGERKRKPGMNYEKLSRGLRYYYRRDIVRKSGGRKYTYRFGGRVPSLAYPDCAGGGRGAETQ
Conditions: protein: recombinant; tags: N-terminal GST; dsDNA, one strand shown. In a few lines: as §1

Another experiment concerns the target T5, ELF3 (Homo sapiens, UniProt P78545 1-371).
T5 sequence: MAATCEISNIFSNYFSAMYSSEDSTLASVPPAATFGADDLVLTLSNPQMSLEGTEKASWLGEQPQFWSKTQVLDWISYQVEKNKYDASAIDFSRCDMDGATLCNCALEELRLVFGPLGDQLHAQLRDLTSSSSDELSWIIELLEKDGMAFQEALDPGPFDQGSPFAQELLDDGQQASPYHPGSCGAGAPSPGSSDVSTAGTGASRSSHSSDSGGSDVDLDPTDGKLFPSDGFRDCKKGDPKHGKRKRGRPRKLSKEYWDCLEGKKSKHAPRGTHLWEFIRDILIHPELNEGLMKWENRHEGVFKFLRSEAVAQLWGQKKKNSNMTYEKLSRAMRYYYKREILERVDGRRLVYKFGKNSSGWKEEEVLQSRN
The note with it: protein: recombinant; tags: N-terminal GST; dsDNA, one strand shown. An outline of the steps:
as §1

The target of another experiment is CRX (Homo sapiens, UniProt O43186 1-299). Conditions: protein: recombinant; tags: N-terminal GST; dsDNA, one strand shown. In a few lines: as §1
Chain of CRX (O43186 whole entry): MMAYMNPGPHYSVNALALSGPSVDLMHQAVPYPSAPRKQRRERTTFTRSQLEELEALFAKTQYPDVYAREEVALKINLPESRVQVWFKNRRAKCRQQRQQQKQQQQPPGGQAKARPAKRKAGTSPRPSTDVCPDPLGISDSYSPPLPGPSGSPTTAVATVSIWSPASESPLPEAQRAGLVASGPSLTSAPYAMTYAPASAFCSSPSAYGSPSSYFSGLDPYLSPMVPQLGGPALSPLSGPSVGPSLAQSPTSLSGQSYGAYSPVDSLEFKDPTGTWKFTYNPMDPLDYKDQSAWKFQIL
For a further experiment, the target named is ETV1 (Homo sapiens, UniProt P50549 1-477). The note with it: protein: recombinant; tags: N-terminal GST; dsDNA, one strand shown. In a few lines:
as §1

The target in the next experiment is T6, ERF (Homo sapiens, UniProt P50548 1-548).
T6 sequence: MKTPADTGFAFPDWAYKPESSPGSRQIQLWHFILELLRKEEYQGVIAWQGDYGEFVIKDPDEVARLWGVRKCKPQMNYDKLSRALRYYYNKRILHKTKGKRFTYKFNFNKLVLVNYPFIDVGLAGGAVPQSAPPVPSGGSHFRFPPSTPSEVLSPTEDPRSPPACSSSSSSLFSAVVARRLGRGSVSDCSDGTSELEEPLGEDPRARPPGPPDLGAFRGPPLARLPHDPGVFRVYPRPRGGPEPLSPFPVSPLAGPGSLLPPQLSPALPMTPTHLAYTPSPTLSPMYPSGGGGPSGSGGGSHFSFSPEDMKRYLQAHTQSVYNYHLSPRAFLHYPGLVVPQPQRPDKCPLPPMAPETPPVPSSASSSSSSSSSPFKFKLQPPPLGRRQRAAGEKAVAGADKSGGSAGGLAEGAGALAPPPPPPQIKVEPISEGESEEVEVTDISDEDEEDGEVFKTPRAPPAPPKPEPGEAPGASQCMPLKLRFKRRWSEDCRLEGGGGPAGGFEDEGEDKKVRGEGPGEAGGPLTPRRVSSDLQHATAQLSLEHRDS
Conditions: protein: recombinant; tags: N-terminal GST; dsDNA, one strand shown. In a few lines:
as §1

The target of a further experiment is T7, ETV3L (Homo sapiens, UniProt Q6ZN32 1-361).
T7 sequence: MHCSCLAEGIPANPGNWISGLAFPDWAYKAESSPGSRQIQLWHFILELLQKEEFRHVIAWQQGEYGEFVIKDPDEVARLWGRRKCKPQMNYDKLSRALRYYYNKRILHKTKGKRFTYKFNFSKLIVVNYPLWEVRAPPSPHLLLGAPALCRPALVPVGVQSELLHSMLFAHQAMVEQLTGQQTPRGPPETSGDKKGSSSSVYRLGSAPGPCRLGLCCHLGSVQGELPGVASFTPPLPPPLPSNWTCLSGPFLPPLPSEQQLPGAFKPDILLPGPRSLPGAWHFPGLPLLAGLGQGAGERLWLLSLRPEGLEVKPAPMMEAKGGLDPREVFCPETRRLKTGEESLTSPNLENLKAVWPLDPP
The note with it: protein: recombinant; tags: N-terminal GST; dsDNA, one strand shown. In a few lines: as §1

A further experiment deals with T8, ETS2 (Homo sapiens, UniProt P15036 1-469).
T8 sequence: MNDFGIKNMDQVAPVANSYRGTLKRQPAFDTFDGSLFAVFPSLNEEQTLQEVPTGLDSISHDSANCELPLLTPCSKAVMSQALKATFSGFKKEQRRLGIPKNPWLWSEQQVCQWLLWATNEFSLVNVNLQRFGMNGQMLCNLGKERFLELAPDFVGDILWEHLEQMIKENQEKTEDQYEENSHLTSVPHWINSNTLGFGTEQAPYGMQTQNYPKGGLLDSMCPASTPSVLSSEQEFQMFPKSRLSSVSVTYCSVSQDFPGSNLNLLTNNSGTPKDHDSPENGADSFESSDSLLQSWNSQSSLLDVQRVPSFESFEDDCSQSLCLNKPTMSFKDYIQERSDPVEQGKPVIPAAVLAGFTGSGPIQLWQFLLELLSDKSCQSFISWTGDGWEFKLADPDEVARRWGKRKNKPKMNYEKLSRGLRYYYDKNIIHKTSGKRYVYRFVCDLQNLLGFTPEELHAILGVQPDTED
The note with it: protein: recombinant; tags: N-terminal GST; dsDNA, one strand shown. An outline of the steps: as §1

In another experiment the target is T9, SPDEF (Homo sapiens, UniProt O95238 1-335).
T9 sequence: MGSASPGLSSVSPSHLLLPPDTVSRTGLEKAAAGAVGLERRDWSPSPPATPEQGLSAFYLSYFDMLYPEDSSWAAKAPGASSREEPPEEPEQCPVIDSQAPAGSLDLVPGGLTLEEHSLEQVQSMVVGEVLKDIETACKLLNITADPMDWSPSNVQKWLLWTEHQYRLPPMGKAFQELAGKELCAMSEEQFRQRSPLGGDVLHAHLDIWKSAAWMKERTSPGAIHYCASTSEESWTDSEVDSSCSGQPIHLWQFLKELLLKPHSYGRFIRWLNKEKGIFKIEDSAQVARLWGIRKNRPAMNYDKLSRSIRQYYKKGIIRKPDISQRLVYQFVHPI
The note with it: protein: recombinant; tags: N-terminal GST; dsDNA, one strand shown. In a few lines:
as §1

The target of another experiment is T10, ETV7 (Homo sapiens, UniProt Q9Y603 1-341).
T10 sequence: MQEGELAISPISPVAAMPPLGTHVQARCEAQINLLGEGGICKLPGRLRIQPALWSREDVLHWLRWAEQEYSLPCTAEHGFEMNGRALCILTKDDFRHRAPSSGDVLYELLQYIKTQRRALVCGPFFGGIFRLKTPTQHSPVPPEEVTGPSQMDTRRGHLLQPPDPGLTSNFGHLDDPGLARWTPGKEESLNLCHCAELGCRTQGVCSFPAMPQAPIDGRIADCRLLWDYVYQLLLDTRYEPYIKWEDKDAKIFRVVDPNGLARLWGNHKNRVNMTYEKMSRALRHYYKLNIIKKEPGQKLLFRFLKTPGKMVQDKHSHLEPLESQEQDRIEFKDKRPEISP
Conditions: protein: recombinant; tags: N-terminal GST; dsDNA, one strand shown. In a few lines:
as §1

The target in the next experiment is T11, ELF5 (Homo sapiens, UniProt Q9UKW6-2 1-255).
T11 sequence: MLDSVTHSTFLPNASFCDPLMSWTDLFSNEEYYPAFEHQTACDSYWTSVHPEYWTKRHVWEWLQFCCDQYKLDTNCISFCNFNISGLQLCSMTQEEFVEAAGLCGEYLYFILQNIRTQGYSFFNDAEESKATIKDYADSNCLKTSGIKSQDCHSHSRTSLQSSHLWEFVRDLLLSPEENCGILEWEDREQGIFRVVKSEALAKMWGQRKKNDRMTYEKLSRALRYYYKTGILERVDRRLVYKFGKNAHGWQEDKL
The note with it: protein: recombinant; tags: N-terminal GST; dsDNA, one strand shown. An outline of the steps: as §1

The target of the next experiment is T12, ETV3 (Homo sapiens, UniProt P41162-2 1-143).
T12 sequence: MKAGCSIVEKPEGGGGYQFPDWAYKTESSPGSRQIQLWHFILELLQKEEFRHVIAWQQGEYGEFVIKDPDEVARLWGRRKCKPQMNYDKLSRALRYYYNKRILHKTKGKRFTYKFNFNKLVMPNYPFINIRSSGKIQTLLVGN
The note with it: protein: recombinant; tags: N-terminal GST; dsDNA, one strand shown. An outline of the steps: as §1

The target in the next experiment is ETV6 (Homo sapiens, UniProt P41212 1-452). Conditions: protein: recombinant; tags: N-terminal GST; dsDNA, one strand shown. An outline of the steps: as §1
Chain of ETV6 (P41212 whole entry): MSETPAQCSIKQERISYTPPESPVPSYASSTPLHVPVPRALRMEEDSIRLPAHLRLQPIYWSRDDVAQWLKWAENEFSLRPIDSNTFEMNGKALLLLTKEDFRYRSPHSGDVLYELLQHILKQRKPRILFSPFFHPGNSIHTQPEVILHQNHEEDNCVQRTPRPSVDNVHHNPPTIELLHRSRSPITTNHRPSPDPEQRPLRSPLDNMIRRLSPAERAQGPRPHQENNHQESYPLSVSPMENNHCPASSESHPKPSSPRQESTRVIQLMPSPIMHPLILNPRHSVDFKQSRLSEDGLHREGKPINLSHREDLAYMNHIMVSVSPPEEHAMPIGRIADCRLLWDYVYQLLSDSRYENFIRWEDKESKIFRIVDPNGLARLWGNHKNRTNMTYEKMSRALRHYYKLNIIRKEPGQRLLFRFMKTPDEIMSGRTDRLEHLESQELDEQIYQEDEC

Chain of ETV1 (P50549 whole entry): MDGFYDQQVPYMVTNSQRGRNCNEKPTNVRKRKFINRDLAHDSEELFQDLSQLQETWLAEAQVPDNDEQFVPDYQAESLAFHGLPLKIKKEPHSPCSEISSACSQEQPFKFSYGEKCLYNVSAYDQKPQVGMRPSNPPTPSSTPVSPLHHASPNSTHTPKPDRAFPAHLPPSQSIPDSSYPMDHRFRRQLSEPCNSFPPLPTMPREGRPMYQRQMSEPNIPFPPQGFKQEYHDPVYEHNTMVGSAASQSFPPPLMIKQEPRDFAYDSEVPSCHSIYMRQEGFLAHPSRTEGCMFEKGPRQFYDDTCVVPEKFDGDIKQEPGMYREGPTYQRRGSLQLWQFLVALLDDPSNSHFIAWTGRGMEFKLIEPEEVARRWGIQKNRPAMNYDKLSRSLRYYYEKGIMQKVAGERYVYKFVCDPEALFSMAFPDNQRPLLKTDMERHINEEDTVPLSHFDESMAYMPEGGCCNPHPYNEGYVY
Chain of ETV5 (P41161 whole entry): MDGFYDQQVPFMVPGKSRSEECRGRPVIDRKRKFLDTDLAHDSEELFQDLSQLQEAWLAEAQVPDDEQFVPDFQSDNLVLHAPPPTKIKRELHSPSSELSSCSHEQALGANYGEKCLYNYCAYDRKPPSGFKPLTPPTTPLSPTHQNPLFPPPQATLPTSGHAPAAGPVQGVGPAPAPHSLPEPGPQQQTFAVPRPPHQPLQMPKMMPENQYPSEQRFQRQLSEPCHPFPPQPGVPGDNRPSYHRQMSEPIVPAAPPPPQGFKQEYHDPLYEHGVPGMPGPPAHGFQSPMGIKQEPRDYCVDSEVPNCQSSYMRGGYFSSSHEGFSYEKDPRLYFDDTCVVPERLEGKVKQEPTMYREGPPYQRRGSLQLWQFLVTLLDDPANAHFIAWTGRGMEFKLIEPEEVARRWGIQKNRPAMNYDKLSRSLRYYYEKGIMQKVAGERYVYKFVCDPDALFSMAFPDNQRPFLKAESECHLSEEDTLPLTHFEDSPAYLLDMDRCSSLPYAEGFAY
Chain of ELF4 (Q99607 whole entry): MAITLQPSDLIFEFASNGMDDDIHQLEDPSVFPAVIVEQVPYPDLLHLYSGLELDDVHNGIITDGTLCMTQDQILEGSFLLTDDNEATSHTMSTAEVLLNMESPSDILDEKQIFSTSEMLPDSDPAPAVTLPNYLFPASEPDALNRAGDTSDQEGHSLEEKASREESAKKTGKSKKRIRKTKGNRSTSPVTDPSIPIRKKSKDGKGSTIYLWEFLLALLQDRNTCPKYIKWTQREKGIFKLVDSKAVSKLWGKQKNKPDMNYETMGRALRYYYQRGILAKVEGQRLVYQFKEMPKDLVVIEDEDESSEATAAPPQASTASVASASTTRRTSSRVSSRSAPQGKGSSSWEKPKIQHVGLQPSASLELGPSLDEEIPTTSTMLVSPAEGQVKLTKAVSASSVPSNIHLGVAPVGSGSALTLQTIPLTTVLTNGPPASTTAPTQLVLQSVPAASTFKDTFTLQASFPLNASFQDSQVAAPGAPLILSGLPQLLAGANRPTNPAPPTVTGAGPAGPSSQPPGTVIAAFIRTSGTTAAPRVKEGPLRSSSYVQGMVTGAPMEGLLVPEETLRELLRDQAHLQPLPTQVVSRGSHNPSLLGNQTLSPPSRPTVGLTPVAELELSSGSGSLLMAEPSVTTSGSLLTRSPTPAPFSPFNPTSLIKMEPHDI

Regarding GTTCCT, the binding signal with FEV was 1.75 fold enrichment (6-mer frequency, TF over GST control); with ETV5 it was 1.91 fold enrichment (6-mer frequency, TF over GST control); with HSF1, 1.43 fold enrichment (6-mer frequency, TF over GST control); in the experiment with SPIC, 1.96 fold enrichment (6-mer frequency, TF over GST control); with ELF4, 1.6 fold enrichment (6-mer frequency, TF over GST control); with ELK4, 1.48 fold enrichment (6-mer frequency, TF over GST control). The binding signal in the experiment with ETV2 is 1.65 fold enrichment (6-mer frequency, TF over GST control); with ELF3, 1.6 fold enrichment (6-mer frequency, TF over GST control); in the experiment with CRX, 1.07 fold enrichment (6-mer frequency, TF over GST control); in the experiment with ETV1, 1.79 fold enrichment (6-mer frequency, TF over GST control); with ERF, 1.49 fold enrichment (6-mer frequency, TF over GST control); in the experiment with ETV3L, 1.71 fold enrichment (6-mer frequency, TF over GST control). Further, the binding signal with ETS2 is 1.75 fold enrichment (6-mer frequency, TF over GST control); in the experiment with SPDEF, 1.74 fold enrichment (6-mer frequency, TF over GST control); with ETV7, 1.67 fold enrichment (6-mer frequency, TF over GST control); with ELF5, 2.54 fold enrichment (6-mer frequency, TF over GST control); with ETV3, 1.88 fold enrichment (6-mer frequency, TF over GST control); with ETV6 it was 1.82 fold enrichment (6-mer frequency, TF over GST control).
